# ADAM17 inh – ADAM17 inhibitors, primary screen, biochemical, QFRET; Disintegrin and metalloproteinase domain-containing protein 17 (Homo sapiens), P78536; recombinant ADAM17, EDANS/DABCYL FRET peptide cleavage; inhibition, % at 6.95 µM; 370,000 tested, 0.83% active;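 active = inhibition above the mean of compounds lying between control limits plus 3 SD, set per campaign, cut at about 8.5% in these data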
# NR3A LBD binder – binders of NR3A ligand-binding domain, primary screen, biophysical, differential scanning fluorimetry, uHTS; Glutamate receptor ionotropic, NMDA 3A (GRIN3A) ligand-binding domain; NR3A LBD differential scanning fluorimetry, Tm shift; 0% = protein alone, 100% = glycine-bound protein; Tm shift relative to glycine control, % at 25 µM; 340,000 tested, 2.5% active;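 active = melting temperature shift of at least 10% of the positive control shift, at one fixed dose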
# FAS-TE inh – FAS thioesterase domain inhibitors, primary screen, biochemical, fluorescence intensity, uHTS. inhibition, % at 15 µM. Fatty acid synthase (Homo sapiens), P49327. recombinant FAS-TE, OMFH fluorogenic substrate, fluorescence endpoint. AID 602261, 2012. 360,000 tested, 0.67% active;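 active = compounds whose normalised, plate-corrected inhibition of enzyme fluorescence in the single-dose primary screen is 50% or more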
# proKLK7 act – proKLK7 zymogen activators, primary screen, biochemical, fluorescence intensity; Kallikrein-7 (Homo sapiens), P49862; purified proKLK7, EDANS-DABCYL substrate fluorescence; 100% is mature enzyme control, 0% vehicle; activation, % at 7 µM; 370,000 tested, 0.9% active; AID 652039, 2013;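 active = activation above the mean of all tested compounds plus 3 SD, computed per campaign excluding outliers beyond control limits, cut at about 13% in these data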
# ADAM10 inh – human ADAM10 inhibitors, primary screen, biochemical, QFRET, HTS. 370,000 tested, 0.62% active. inhibition, % at 7 µM. recombinant ADAM10, EDANS/DABCYL FRET peptide cleavage, 3 h. AID 720582, 2013;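 active = inhibition above a per-campaign cutoff equal to the mean of compounds falling between control-based bounds plus 3 SD, cut at about 20% in these data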
# ADAM10 counter – ADAM10 inhibitors, counter-screen for ADAM17 exosite inhibitor project, biochemical, FRET, human ADAM10. recombinant ADAM10, EDANS/DABCYL FRET peptide cleavage, 3 h. 2,900 tested, 47% active. inhibition, % at 6.95 µM. shares compounds with ADAM17 inh;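 active = mean inhibition over the triplicate runs exceeds the activity threshold set in the earlier primary screen, cut at about 20% in these data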
# ADAM17 confirm – ADAM17 inhibitors, hit retest, confirmation, biochemical, QFRET peptide cleavage; shares compounds with ADAM17 inh; recombinant ADAM17, EDANS/DABCYL QFRET peptide cleavage; inhibition, % at 6.95 µM; 2,900 tested, 65% active; AID 743257, 2014;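 active = mean inhibition across replicates above the hit cutoff set in the primary screen, cut at about 8.5% in these data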
# A number is an active result; 0 = inactive; - = no result shown. Rows were chosen to be rich in hits. Some 4.6% of all compounds tested hit in one or more screens of this group.
SMILES,ADAM17 inh,NR3A LBD binder,FAS-TE inh,proKLK7 act,ADAM10 inh,ADAM10 counter,ADAM17 confirm
CCN(CC)C(=O)CC[C@H]1CC[C@]2(CCCN(C(=O)c3ccno3)C2)O1,0,-,-,0,0,-,-
C=C(C)CSc1cc(C)c(C#N)c2nc3ccccc3n12,0,0,0,0,0,-,-
O=C(CCCC(=O)OCC(=O)c1cccs1)Nc1ccc(Oc2ccccc2)cc1,8.9,0,0,0,0,0,0
Fc1ccc(Nc2nc(-c3ccncc3)cs2)cc1,0,0,0,0,0,-,-
Cc1c(NC(=O)C2CCCN(S(=O)(=O)c3ccc(Br)s3)C2)c(=O)n(-c2ccccc2)n1C (stereo not given),0,-,-,0,0,-,-
COc1ccc(-c2c(-c3ccc(OCC(=O)NN)cc3O)n[nH]c2C(F)(F)F)cc1,12,0,0,0,0,0,0
S=C(NCc1ccco1)Nc1ccc(Cl)c(Cl)c1,10.0,11,0,0,0,0,0
CCCCOC(=O)c1ccc(NC(=O)COC(=O)CN2C(=O)NC3(CCCC3)C2=O)cc1,9.2,0,0,0,0,21,13
O=C(Nc1ccc(Cl)cc1)OC1CCC12CCC(c1ccccc1)CC2 (stereo not given),0,-,-,0,0,-,-
O=C(CSc1nc2sc3c(c2c(=O)n1-c1ccc(Cl)cc1)CCC3)Nc1ccc(C(=O)O)cc1,0,-,-,0,0,-,-
COc1cc(NC(=O)c2ccccc2)c(OC)cc1Cl,0,0,0,0,0,-,-
O=C(c1cc2c(s1)-c1ccccc1OC2)N1CCc2ccccc2C1,0,0,0,0,0,-,-
Cc1cccc2cc(C3CC(c4ccco4)=NN3S(=O)(=O)c3ccccc3)c(Cl)nc12 (stereo not given),9.4,0,0,0,0,20,12
CCCCCN1CC(O)=C(c2nc3ccccc3[nH]2)C1=N,10,0,0,0,0,0,0
O=C(CC(c1ccccc1)c1ccccc1)Nc1ccc2c(c1)OCCO2,12,0,0,0,0,0,14
CCCCCCC(=O)NC1CCCCN(Cc2cccc(Cl)c2)C1=O (stereo not given),0,-,-,0,0,-,-
CC(=O)Nc1ccc(OCC(=O)c2ccc(C)cc2C)cc1,9.6,0,0,0,0,0,0
C[C@H]1C2CC(OC(=O)NCc3ccc(Cl)cc3)C(C2)[C@H]2CCCCN21 (stereo not given in full),0,-,-,0,0,-,-
COc1cccc(Nc2nnc(SCC(=O)Nc3sccc3C(N)=O)s2)c1,0,0,0,0,0,-,-
COc1ccc(COC(=O)C2CCN(S(=O)(=O)c3ccc(OC)c(OC)c3)CC2)cc1,9.7,0,0,0,0,30,17
COc1ccc(-c2n[nH]c(=S)n2-c2ccc(Br)cc2)cc1OC,11,0,0,0,0,0,37
NC(=O)CC[C@@H]1NC(=O)[C@H](CO)NC(=O)c2cc([N+](=O)[O-])cc(I)c2OCC[C@@H](C(N)=O)NC1=O,10,0,0,0,0,0,0
CSc1nc(-c2cccs2)c(C#N)c(=O)[nH]1,0,0,0,0,0,-,-
CC(C)c1ccc(S(=O)(=O)Nc2ccc3c(c2)OCO3)cc1,12,0,0,0,0,0,0
Cc1ccc(CSc2nnc(-c3cc(-c4ccc(C)cc4)n[nH]3)n2N)cc1,0,-,-,0,0,-,-
O=C(NNc1ccccc1Br)C(=O)n1ccc2ccccc21,9.5,0,0,0,0,0,0
COc1cccc(NC2c3ccccc3C(=O)N2Cc2ccccc2Cl)c1 (stereo not given),12,0,0,0,0,0,11

# Screening results: PubChem BioAssay, several laboratories
